High-throughput results deposited in PubChem by National Center for Advancing Translational Sciences (NCATS).
A selection: hits, their analogues and other compounds. The true share with any hit is near 2.7%.
LDHA block: inhibitors of human lactate dehydrogenase A. purified LDHA, NADH/diaphorase-resazurin fluorescence; stronger effect = lower value. activity change, % (values are at about 110 or 230 µM). actives 0.15% (n = 480,000). AID 1347041; in the data active means activity change below about -30%; inconclusive means mostly about -25% to -30%;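 further: plate controls were DMSO wells for no effect and wells without enzyme for full effect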
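Remaining NADH was detected by diaphorase (0.133 mg/mL) converting 37 µM resazurin to fluorescent resorufin, read at 0 and 20 minutes. The preceding 5-minute room-temperature reaction used 2 nM LDHA, 0.2 mM sodium pyruvate and 0.06 mM NADH at pH 7.4.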
Nrf2 block: inhibitors of Nrf2 signaling | actives 2.1% (n = 360,000) | A549 ARE-Fluc reporter, luciferase luminescence, 18-24 h | Potency, µM (top dose mostly 46 µM), without a hit: at the highest dose activity change, negative = inhibition, actives largely listed as inhibitors; further: potency means the concentration at half of the fitted maximal effect; on the % scale 0 is the no-effect control and ±100 the full control effect; nearly all actives have a fitted effect of over 60% in size
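Reporter: ARE-Fluc in A549. Exposure: 18-24 h, 37 °C, 5% CO2, 5% FBS OPTI-MEM. Readouts: fluorescent cytotoxicity (CellTiter-Fluor), then luminescent Nrf2 signal after BugLite.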
Nrf2 activator: activators of Nrf2 (ARE) signaling; Potency, µM (doses to about 46.1 µM), for the others: at the top dose activation, hits mostly activators; AREc32 ARE-luciferase reporter (MCF7-derived line), luminescence, 24 h; actives 0.31% (n = 410,000); further: potency means the concentration at half of the fitted maximal effect; % of control where 0% means no effect; nearly all actives have a fitted effect of over 65% in size
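AREc32 cells carrying an ARE-driven firefly luciferase reporter were seeded at 1000 cells/well in OPTI-MEM with 5% FBS, then exposed to compound for 24 hr at 37 deg C. Luminescence was read with Steady-Glo after 30 min at RT.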
A549 viability: A549 cytotoxicity, counter-screen for Nrf2 inhibitors; A549 ARE-Fluc cells, CellTiter-Fluor viability, 18-24 h; actives 0.16% (n = 390,000); Potency, µM (top dose mostly 46 µM), inactives show at the highest dose activity change, negative = cytotoxicity, most hits filed as inhibitors; AID 504648; further: potency means the concentration at half of the fitted maximal effect; on the % scale 0 is the no-effect control and ±100 the full control effect
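A549 ARE-Fluc cells in 5% FBS OPTI-MEM, 5000 cells/well, rested 2 h then exposed to compounds in concentration-response for 18-24 h at 37 °C. Viability by CellTiter-Fluor fluorescence (Ex 405/Em 525) after 30 min; luciferase luminescence (BugLite, 15 min, RT) read afterwards.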
mIDH1 inhibitor: human IDH1 R132H inhibition; actives 0.093% (n = 390,000); IDH1-R132H enzyme, NADPH consumption, diaphorase/resazurin fluorescence; Potency, µM (top dose mostly 76.6 µM), without a hit: at the top dose activity change, negative = inhibition, hits mostly inhibitors; further: potency means the concentration at half of the fitted maximal effect; on the % scale 0 is the no-effect control and ±100 the full control effect; nearly all actives have a fitted effect of over 65% in size
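IDH1-R132H (0.5 ug/mL) preincubated 30 min with compound, then NADPH (0.016 mM) and alpha-KG (2 mM) added; 80 min at RT, pH 7.5. Remaining NADPH coupled via diaphorase/resazurin to fluorescence (540/590 nm); concentration-response curves normalized to no-enzyme control.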
ALOX12 inh: ALOX12 (human) lipoxygenase inhibition; actives 1.1% (n = 580,000); purified 12hLO, xylenol orange hydroperoxide absorbance; P18054; Potency, µM (top dose mostly 108 µM), for the others: at the top dose activity change, negative = inhibition, usual class: inhibitors; AID 1671190; further: potency means the concentration at half of the fitted maximal effect; on the % scale 0 is the no-effect control and ±100 the full control effect
Target sequence (P18054 whole entry, looked up): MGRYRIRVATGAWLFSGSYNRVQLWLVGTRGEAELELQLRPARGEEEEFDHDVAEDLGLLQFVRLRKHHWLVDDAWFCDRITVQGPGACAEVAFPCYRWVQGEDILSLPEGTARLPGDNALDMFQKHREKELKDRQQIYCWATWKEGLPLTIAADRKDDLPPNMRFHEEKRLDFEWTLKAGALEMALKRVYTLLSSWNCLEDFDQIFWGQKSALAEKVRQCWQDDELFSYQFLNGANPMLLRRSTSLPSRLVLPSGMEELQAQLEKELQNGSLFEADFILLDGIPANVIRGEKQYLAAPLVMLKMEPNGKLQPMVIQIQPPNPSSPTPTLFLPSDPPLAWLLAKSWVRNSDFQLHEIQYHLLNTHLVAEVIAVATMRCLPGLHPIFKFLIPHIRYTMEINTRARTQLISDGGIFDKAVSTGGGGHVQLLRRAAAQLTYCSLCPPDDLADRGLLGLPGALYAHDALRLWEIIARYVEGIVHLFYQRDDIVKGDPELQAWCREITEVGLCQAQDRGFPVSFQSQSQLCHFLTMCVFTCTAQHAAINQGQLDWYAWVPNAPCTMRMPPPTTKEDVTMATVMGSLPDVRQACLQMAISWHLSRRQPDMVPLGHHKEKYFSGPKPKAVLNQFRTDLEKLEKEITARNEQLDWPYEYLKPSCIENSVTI
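Hydroperoxide product was detected by ferrous iron/xylenol orange as the 573 to 405 nm absorbance ratio. Arachidonic acid at 40 uM (final) was turned over for 30 min at room temperature by 150 nM human 12hLO, pH 7.0 Hepes buffer, after 15 min compound preincubation.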
Active calls of the source: *; i = inactive; ? = inconclusive; . = not tested or not shown; [ ] = remark or other dose. Unless noted, the call rests on the fitted dose curve; in most records, active means well fitted curve in the direction sought with a large enough effect; inconclusive means small, poorly fitted or top-dose-only effect, or another doubt; inactive means no such curve, though single readings can be large; an effect the other way counts as inactive or inconclusive.

SMILES	LDHA block	Nrf2 block	Nrf2 activator	A549 viability	mIDH1 inhibitor	ALOX12 inh
Cc1cccc2cc(CN(CC(C)C)C(=O)c3ccco3)c(=O)[nH]c12	-6	.	.	.	.	11%
Cc1cccc(C(=O)NC(=S)NNC(=O)c2ccccc2Cl)c1	-9	?	0%	?	7%	40µM*
Cc1nnc(SCC(=O)Nc2ccc(OC(F)F)c(Cl)c2)n(N)c1=O	-36*	-19%	3%	-4%	11%	0%
Nc1nc2c(s1)C(c1ccccc1Cl)CC(=O)N2 (stereo not given)	74	.	.	.	.	20µM*
Cc1cc(C(=O)C(C)OC(=O)c2ccc(NC(=O)CC#N)cc2)c(C)n1-c1ccccc1 (stereo not given)	2	18µM*	1%	-12%	0%	-26%
CCOC(=O)c1cc2c(=Cc3ccc(N(C)C)cc3)c3ccccc3n2[n+]1C	39	8.2µM*	4%	?	-7%	?
Cc1ccccc1C(=O)Nc1scc(-c2ccc(Br)cc2)c1C(=O)O	-9	8.2µM*	-2%	-25%	24%	?
CC(OC(=O)c1ccccc1Nc1ccc(SC(F)F)cc1)C(N)=O (stereo not given)	3	26µM*	3%	-3%	-1%	?
CC1CCc2sc(C(=O)N/N=C3/CCCCc4ccccc43)cc2C1 (stereo not given)	5	.	.	.	.	1.3µM*
CCn1cc(C(=O)OCC(=O)OC2CC(C)CCC2C(C)C)c(=O)c2ccc(C)nc21 (stereo not given)	1	21µM*	0%	?	1%	-16%
S=c1nc(-c2ccccc2Br)[nH][nH]1	-4	-14%	0%	13%	0%	25µM*
Cc1ccc(NS(=O)(=O)c2ccc(NC(=O)CSc3ccc(Cl)cc3)cc2)c(C)c1	-5	?	0%	-6%	1%	32µM*
O=C(CN1CCN(c2ccc(F)cc2)CC1)N1CCC(Cc2ccccc2)CC1	-13	-19%	3%	17%	5%	?
CN1CCN(C(=O)c2cc(COc3ccc(F)cc3Cl)on2)CC1c1ccccc1 (stereo not given)	-5	13µM*	5%	?	-9%	22%
C/C(=N\NC(=S)NCCc1ccccc1)c1ccc(C)cc1	-1	5%	-1%	7%	0%	40µM*
O=C1OCC2=C1C(c1ccc(F)cc1)Sc1ccccc1N2 (stereo not given)	-5	-27%	-1%	-16%	16%	-32%[57.4 µM]
O=C(OCC(=O)N1N=C(c2ccc(Cl)cc2)CC1c1ccco1)c1cccnc1 (stereo not given)	2	?	20µM*	10%	2%	-58%
CCOc1ccc(CNc2nc(NCc3ccc(OCC)cc3)n(S(=O)(=O)CC)n2)cc1	13	.	.	.	.	?
O=C(/C=C/c1cccc(Br)c1)c1cccc(O)c1	20	.	.	.	.	?
COc1ccnc(-c2nnc3ccc(N4CCN(C(=O)c5ccco5)CC4)nn23)c1	.	.	.	.	.	-1%[176 µM]
NNc1nc2sc3c(c2c(=O)[nH]1)CCc1ccccc1-3	-13	-10%	5%	-2%	0%	35µM*
CCn1c(CN2CCOCC2)nc2cc(NC(=O)c3ccc([N+](=O)[O-])cc3)ccc21	-4	9.2µM*	-1%	0%	-3%	-13%
C/C(=N/NC(=O)c1ccccc1)c1ccc(C)cc1	4	.	.	.	.	-30%
CC1(COc2ccccc2)COc2ccc(C(=O)NCc3ccncc3)cc2N1 (stereo not given)	.	.	.	.	.	28µM*
O=C(N/N=C/c1ccc[nH]1)c1ccccc1OCc1ccc(F)cc1	-17	47%	1%	1%	-4%	1%
SMILES	LDHA block	Nrf2 block	Nrf2 activator	A549 viability	mIDH1 inhibitor	ALOX12 inh
COC(=O)c1ccc(C2/C(=C(\O)c3cccc(OC)c3)C(=O)C(=O)N2c2ccccn2)cc1 (stereo not given)	-1	.	.	.	.	1.1µM*
COc1cc(OC)cc(C(=O)N2CCC3(CC2)NC(=O)N(c2cccc(F)c2)N3)c1	.	.	.	.	.	2.8µM*
COc1ccc(CNC(=O)c2ccc(NC(=O)N3CCSc4ncccc43)cc2)c(OC)c1	-8	?	1%	10%	-19%	-13%
CCCCOc1ccc2c(=O)c(-c3cc(C(=O)OC)oc3C)c(C)oc2c1	-7	.	.	.	.	45µM*
O=C(OCc1nnc(-c2ccc([N+](=O)[O-])cc2)o1)C1(c2ccc(Cl)cc2)CCC1	7	.	.	.	.	?
CCCCOc1ccc(C(=O)NNC(=O)c2cnccn2)cc1OC	2	10µM*	0%	0%	3%	-5%
Cc1sc(-n2c(C)cc(/C=N/n3cnnc3)c2C)c(C#N)c1C	-1	15µM*	3%	-16%	5%	26%
Cc1nnsc1C(=O)NC1CCCc2c1cnn2-c1ccccc1F (stereo not given)	-5	2.1µM*	2%	-16%	0%	-1%
Cc1ccc(NC(=O)CC2Sc3ccc(C(F)(F)F)cc3NC2=O)cc1Cl (stereo not given)	2	.	.	.	.	?
Cc1noc(C)c1COc1ccccc1C(=O)NNC(=O)c1ccccc1F	1	-1%	10µM*	2%	3%	34%
O=C(CN1CCN(Cc2ccc3c(c2)OCO3)CC1)N1c2ccccc2Sc2ccccc21	.	.	.	.	.	0.79µM*
CCc1sc(C(N)=O)cc1C	11	.	.	.	.	2%
CCOc1cc(C(c2c(C)[nH]n(-c3ccccc3)c2=O)c2c(C)[nH]n(-c3ccccc3)c2=O)ccc1O	-3	6%	?	-7%	20%	0%
CCn1c(=O)c(C(=O)CN2CCCc3ccccc32)c(N)n(Cc2ccccc2)c1=O	-3	16µM*	2%	-3%	-2%	104%
COc1ccc2[nH]c3c(N4CC(C)OC(C)C4)ncnc3c2c1 (stereo not given)	5	-18%	4%	-4%	14%	0%
CCCc1nc2oc3ccccc3c(=O)c2c(=O)n1-c1ccc(C)cc1	3	?	11µM*	0%	6%	5%
O=C(O)Cc1sc(Nc2ccccc2)nc1-c1ccccc1	-1	-12%	17%	-4%	-2%	0%
CCOc1cc(/C=C/c2nc3ccccc3o2)ccc1O	0	.	.	.	.	79%
CCOC(=O)c1[nH]c2c(c1C)C(=O)CC(c1ccc(OC)c(OC)c1)C2 (stereo not given)	1	-2%	0%	-7%	2%	144%
